Each structure is given as a SMILES string. Several values for one entry are separate records, joined by “and”; a condition that tells them apart may be missing. Identical values can stand only once. More than one record can exist for a structure, and the calls need not agree. Activity calls are given as the source filed them. A call without a number means that no potency is given here. The call rests on the fitted dose curve; in most records, active means well fitted activation curve with a large enough effect in the repeat runs; inconclusive means weak or mixed curves; inactive means flat fitted curve, though single readings scatter.
Potency means the concentration at half of the fitted maximal effect.

The test can be described thus: A CellTox Green Cytotoxicity Assay to monitor cytotoxicity in HEK293 cells - 0 hour (AID 1224869). Further: nearly all actives have a fitted effect of over 50% in size. Particulars: CellTox Green fluorescence; series mostly up to 76.8 µM. The text has this: National Center for Advancing Translational Sciences [NCATS]
NIH Chemical Genomics Center [NCGC]
U.S. Environmental Protection Agency [EPA]
National Institutes of Environmental Health Sciences [NIEHS]
National Toxicology Program [NTP]
Cell-based models are critical for drug discovery. Determining the natural cytotoxic effects resulting from test compounds is an essential research activity. A CellTox Green Cytotoxicity Assay to monitor cytotoxicity in real time of continues cell culture during 40 hours of the compound treatment was used to screen Tox21 10K library compounds in Hek293 cells. CellTox Green Cytotoxicity Assay is a nonlytic, homogeneous, biofluorescent method to measure cytotoxicity in cell culture after experimental manipulation. The assay system uses a proprietary asymmetric cyanine dye that is excluded from viable cells but preferentially stains the dead cell's DNA. […] Viable cells produce no appreciable increases in fluorescence. Therefore, the fluorescence signal produced by the binding interaction with dead cell DNA is proportional to cytotoxicity.
The mixture of Hek293 cell suspension and reagents were dispensed at 600cells/6 ul/well in 1536-well tissue culture treated black solid bottom plates using a Multidrop dispenser. After the assay plates were incubated at a 37 C/5% CO2 incubator for 5 hours, 23 nL of compounds dissolved in DMSO, positive and negative controls was transferred to the assay plate by a pintool work station. The plates were incubated at 37 C for 40 hours. The fluorescence intensity were measured at 0h, 8h, 16h, 24h, 32h and 40h time points using ViewLux plate reader during compound treatment.
Regarding `C[N+](C)(C)Cc1ccccc1`, the Potency result is “inactive”.

For the compound `O=C(O)C(Cl)Cl`, the Potency result was “inactive”. Take `O=[N+]([O-])O`: the Potency result was “inactive”. In the case of `Nc1ccccc1`, the Potency result is “inactive”. In the case of `CN(C)[C@@H]1C(=O)C(C(N)=O)=C(O)[C@@]2(O)C(=O)C3=C(O)c4c(O)cccc4[C@@](C)(O)[C@H]3[C@H](O)[C@@H]12`, the Potency result is “inactive”. `CCC(=O)C(CC(C)N(C)C)(c1ccccc1)c1ccccc1` (stereo not given): the Potency result was “inactive”. Under `CC(Cl)(Cl)C(=O)O` stands “inactive”; under `CC(=O)O`, “inactive”; under `CC[N+](CC)(CC)CC`, “inactive”. As for `CCCCCCCCCCn1cc[n+](C)c1`, the Potency entry was “inactive”.

For the compound `COc1ccccc1N`, the Potency result is “inactive”. As to `O=C(O)C(Cl)(Cl)Cl`, the Potency entry was “inactive”.

With `CCCC[N+]1(C)CCCC1`, the Potency result is “inactive”. For the compound `N#CS`, the Potency entry is “inactive”. For the compound `CCCn1cc[n+](C)c1`, the Potency entry was “inactive”. Turning to `O=S(=O)(O)O`, the Potency entry is “inactive”. In the case of `COCC(=O)N(c1c(C)cccc1C)C(C)C(=O)OC` (stereo not given), the Potency result was “inactive”.

On to `CCCC[N+]1(C)CCCCC1`, for which the Potency result was “inactive”.

For the compound `CCCCCCCCCCCCCC[P+](CCCCCC)(CCCCCC)CCCCCC`, the Potency result is “inactive”. Regarding `COP(=O)(OC)C(O)C(Cl)(Cl)Cl` (stereo not given), the Potency entry is “inactive”.

On to `Cc1cc(Cl)ccc1OCC(=O)O`, for which the Potency result is “inactive”. Consider `CC[N+]1(C)CCCC1`, for which the Potency entry is “inactive”.

In the case of `CCCCCCCCn1cc[n+](C)c1`, the Potency entry was “inactive”.

`COP(=O)(OC)OC=C(Cl)Cl`: the Potency result is “inactive”. Regarding `CCn1cc[n+](C)c1C`, the Potency entry was “inactive”. The same measure for `COc1ccc(N)cc1`: “inactive”; for `Nc1ccc(-c2ccc(N)c(Cl)c2)cc1Cl`: “inactive and 38.9 µM (active)”; for `O=C(O)c1nc(Cl)ccc1Cl`: “inactive”. For `CCCCCC[n+]1ccccc1`, the Potency result is “inactive”. `CCCC[n+]1ccc(C)cc1`: the Potency entry is “inactive”. For `OCCOc1ccccc1`, the Potency entry was “inactive”. Under `CCCC[n+]1ccccc1C` stands “inactive”; under `C1CCC(NC2CCCCC2)CC1`, “inactive”; under `Nc1ccc(-c2ccc(N)cc2)cc1`, “inactive”.

Consider `CCCCn1cc[n+](C)c1`, for which the Potency result was “inactive”. On to `CCNc1nc(Cl)nc(NCC)n1`, for which the Potency entry is “inactive”.

As for `CCOP(=S)(OCC)Oc1ccc2c(C)c(Cl)c(=O)oc2c1`, the Potency result was “inactive”. For the compound `O=C(O)c1ccccc1O`, the Potency result was “inactive”. For `CCCCn1cc[n+](C)c1C`, the Potency entry was “inactive”. The same measure for `CCCC[n+]1ccccc1`: “inactive”.

These data come from PubChem BioAssay (Tox21).
